In PubChem BioAssay (NCATS):
Inconclusive results are not listed. Calls of active or inactive are those of the source. Calls come from the whole dose curve; as a rule, active = well fitted curve in the direction sought with a large enough effect; inconclusive = small, poorly fitted or top-dose-only effect, or another doubt; inactive = no such curve, though single readings can be large; an effect the other way counts as inactive or inconclusive. Numbered stars: 1 amine (or outer) side, 2 acyl side, 3 side chain; on linkers, the order of the positions; unused ones are H or OH. Bridge positions count the residues as written; N and C are the ends. Square brackets hold non-standard residues; d marks the D form. Peptide text beside a SMILES is read from it. I, II: the chains in the order shown. Actinocin(9to1) = Cc1c2oc3c(C)ccc(C(=O)[*:1])c3nc-2c(C(=O)[*:2])c(N)c1=O; NMeV = CN[C@H](C(=O)O)C(C)C; Sar = CNCC(=O)O

Columns and labels:
[1] = qHTS of pediatric cancer cell lines to identify multiple opportunities for drug repurposing: Confirmatory screen for BT-37 cells (AID 1347117); note: potency is the fitted concentration of half-maximal effect;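 note: viability measured after 48 h of compound exposure; nearly all actives have a fitted effect of over 55% in size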
Method in brief: (§1)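 Cells (500-1,000/well) in growth media were settled 5 h at 37 degrees C, then given compounds for 48 h. Viability was read as CellTiter-Glo luminescence. Primary runs used MIPE at 11 points (0.78 nM-46 µM) and NPC at 8 points (0.59 nM-46 µM); follow-ups used 11 points.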

[2] = qHTS of pediatric cancer cell lines to identify multiple opportunities for drug repurposing: Confirmatory screen for MG 63 (6-TG R) cells (AID 1347119); note: nearly all actives have a fitted effect of over 55% in size; note: potency is the fitted concentration of half-maximal effect
Method in brief: as §1

[3] = qHTS of pediatric cancer cell lines to identify multiple opportunities for drug repurposing: Confirmatory screen for control Hh wild type fibroblast cells (AID 1347121); note: nearly all actives have a fitted effect of over 70% in size
Method in brief: as §1

[4] = qHTS of pediatric cancer cell lines to identify multiple opportunities for drug repurposing: Confirmatory screen for RD cells (AID 1347124);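 note: cells exposed to compound for 48 h before viability readout; nearly all actives have a fitted effect of over 65% in size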; note: potency is the fitted concentration of half-maximal effect
Method in brief: as §1

[5] = qHTS of pediatric cancer cell lines to identify multiple opportunities for drug repurposing: Confirmatory screen for Rh30 cells (AID 1347126); note: nearly all actives have a fitted effect of over 55% in size; note: potency is the fitted concentration of half-maximal effect
Method in brief: as §1

[6] = qHTS of pediatric cancer cell lines to identify multiple opportunities for drug repurposing: Confirmatory screen for OHS-50 cells (AID 1347128);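 note: potency is the fitted concentration of half-maximal effect; compound exposure lasted 48 h at 37 degrees C; nearly all actives have a fitted effect of over 55% in size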
Method in brief: as §1

[7] = qHTS of pediatric cancer cell lines to identify multiple opportunities for drug repurposing: Confirmatory screen for SK-N-SH cells (AID 1347129);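 note: cells exposed to compound for 48 h before viability read; nearly all actives have a fitted effect of over 60% in size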; note: potency is the fitted concentration of half-maximal effect
Method in brief: as §1

[8] = qHTS of pediatric cancer cell lines to identify multiple opportunities for drug repurposing: Confirmatory screen for Rh18 cells (AID 1347125); note: nearly all actives have a fitted effect of over 55% in size
Method in brief: as §1

Measured: Potency

COc1cc(C=C2CCC/C(=C\c3ccc(O)c(OC)c3)C2=O)ccc1O
inactive: [3]
active: [1] 5.85 µM | [2] 20.8 µM | [4] 9.27 µM | [5] 20.8 µM | [6] 16.5 µM | [7] 18.7 µM

Cc1c2oc3c(C)ccc(C(=O)N[C@@H]4C(=O)N[C@H](C(C)C)C(=O)N5CCC[C@H]5C(=O)N(C)CC(=O)N(C)[C@@H](C(C)C)C(=O)O[C@@H]4C)c3nc-2c(C(=O)N[C@@H]2C(=O)N[C@H](C(C)C)C(=O)N3CCC[C@H]3C(=O)N(C)CC(=O)N(C)[C@@H](C(C)C)C(=O)O[C@@H]2C)c(N)c1=O (I: T[dV]P[Sar][NMeV] / II: T[dV]P[Sar][NMeV]; ester I:1-I:C, II:1-II:C; linker I:N-II:N via Actinocin(9to1))
active: [1] 0.0023 µM | [2] 0.0329 µM | [6] 0.0293 µM | [7] 0.0118 µM
inactive: [3] | [5]

CC(=O)OCC(=O)[C@@]12OC(C)(C)O[C@@H]1C[C@H]1[C@@H]3C[C@H](F)C4=CC(=O)C=C[C@]4(C)[C@@]3(F)[C@@H](O)C[C@@]12C
inactive: [2] | [4] | [8] | [5] | [7]

CN(C)/N=N/c1nc[nH]c1C(N)=O
active: [2] 0.369 µM
not listed: [6]
inactive: all other assays above

CC(=O)Oc1ccc(C(c2ccc(OC(C)=O)cc2)c2ccccn2)cc1
active: [2] 1.17 µM
not listed: [1] | [6]
inactive: all other assays above

CC(=O)O[C@]1(C(C)=O)CC[C@H]2[C@@H]3C[C@H](C)C4=CC(=O)CC[C@]4(C)[C@H]3CC[C@@]21C
inactive: [2] | [3] | [4] | [8] | [5]
